12-hLO inh: qHTS Assay for Inhibitors of 12-hLO (12-human lipoxygenase); Polyunsaturated fatty acid lipoxygenase ALOX12 (Homo sapiens), P18054; purified 12-hLO, xylenol orange hydroperoxide absorbance; Potency, µM (series often up to 57.1 µM), most hits filed as inhibitors; 150,000 compounds, 0.12% hits; note: nearly all actives have a fitted effect of over 55% in size
Target sequence (P18054 whole entry, looked up): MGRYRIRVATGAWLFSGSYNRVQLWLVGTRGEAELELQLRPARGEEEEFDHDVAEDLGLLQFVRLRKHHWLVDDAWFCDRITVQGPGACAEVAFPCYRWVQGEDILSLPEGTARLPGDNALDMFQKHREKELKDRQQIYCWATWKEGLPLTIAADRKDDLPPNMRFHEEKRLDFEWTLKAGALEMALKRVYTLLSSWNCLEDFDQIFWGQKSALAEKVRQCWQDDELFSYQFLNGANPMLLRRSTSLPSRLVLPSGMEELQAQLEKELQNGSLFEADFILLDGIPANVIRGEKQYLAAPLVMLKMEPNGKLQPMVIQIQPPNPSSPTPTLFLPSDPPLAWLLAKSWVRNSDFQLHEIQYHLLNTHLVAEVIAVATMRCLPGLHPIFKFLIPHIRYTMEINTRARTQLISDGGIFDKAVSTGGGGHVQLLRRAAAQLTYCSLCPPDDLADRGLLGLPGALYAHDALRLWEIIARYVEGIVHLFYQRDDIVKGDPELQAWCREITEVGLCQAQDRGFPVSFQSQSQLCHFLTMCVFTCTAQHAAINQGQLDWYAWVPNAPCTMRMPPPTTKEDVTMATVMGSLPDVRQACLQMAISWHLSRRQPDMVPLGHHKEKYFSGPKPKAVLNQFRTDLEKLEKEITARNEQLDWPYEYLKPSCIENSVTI
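Purified human 12hLO (150 nM), preincubated 15 min with compound, then 40 uM arachidonic acid for 30 min, room temperature, Hepes pH 7.0 with 0.01% Triton X-100. Hydroperoxide detected by ferrous iron/xylenol orange; 573/405 nm absorbance ratio gives reaction progress.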
15-hLO-2 inh: qHTS Assay for Inhibitors of 15-hLO-2 (15-human lipoxygenase 2); Polyunsaturated fatty acid lipoxygenase ALOX15B (Homo sapiens), O15296; purified 15hLO-2, xylenol orange hydroperoxide absorbance; Potency, µM (doses to about 57.1 µM), most hits filed as inhibitors; 110,000 compounds, 0.56% hits; AID 881, 2007; note: nearly all actives have a fitted effect of over 60% in size
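Purified human 15hLO-2 (50 nM) preincubated 15 min with compound, then 45 uM arachidonic acid for 90 min at RT in 25 mM Hepes pH 7.5, 0.01% Triton X-100. Hydroperoxide detected by Fe-xylenol orange; 573/405 nm absorbance ratio.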
Of the large screens only hits and unclear results are named; the others gave an inactive call. The sample as a whole holds a higher share of hits than the screen did. Calls come from the whole dose curve; as a rule, active = well fitted curve in the direction sought with a large enough effect; inconclusive = small, poorly fitted or top-dose-only effect, or another doubt; inactive = no such curve, though single readings can be large; an effect the other way counts as inactive or inconclusive.

CCOC(=O)c1c(C)nc2sccn12	none
O=C1S/C(=C\c2ccc(N3CCOCC3)o2)C(=O)N1Cc1ccc(F)cc1	15-hLO-2 inh 5.01µM
COc1ccc(N2C(=O)CC(Nc3ccc(C)cc3)C2=O)cc1 (stereo not given)	none
CCCCS(=O)(=O)N1CCc2nc(-c3ccc(OC)cc3C)c3c(c2C1)CO[C@@H](c1ccccc1)C3	none (no result: 15-hLO-2 inh)
O=C1N/C(=C/c2ccc(N3CCOCC3)cc2)C(=O)N1Cc1ccc(F)cc1	15-hLO-2 inh inconclusive
CC(C)[C@@H]1NC(=O)[C@H](CCCCN)NC(=O)[C@H](Cc2c[nH]c3ccccc23)NC(=O)[C@H](Cc2ccc(O)cc2)NC(=O)[C@H](C)N(C)C(=O)[C@H](Cc2ccccc2)NC1=O	none
C[C@H]1Cc2c(COc3ccccc3)nc3c(c2CO1)CN(C(=O)NCCc1c[nH]c2ccccc12)CC3	none (no result: 15-hLO-2 inh)
CCCOC(=O)c1cc(-c2ccc(C=O)o2)ccc1Cl	none (no result: 15-hLO-2 inh)
COC(=O)C1(C(=O)OC)CC2=CCC3C(=O)N(c4ccccc4)C(=O)C3C2Cc2ccccc2[C@@H]1C[N+](=O)[O-] (stereo not given in full)	none (no result: 15-hLO-2 inh)
Oc1c(C(Nc2nc3ccccc3s2)c2ccco2)ccc2cccnc12 (stereo not given)	none
CC[C@]1(O)C[C@H]2CN(CCc3c([nH]c4ccccc34)[C@](C(=O)OC)(c3cc4c(cc3OC)N(C=O)[C@H]3[C@@](O)(C(=O)OC)[C@H](OC(C)=O)[C@@]5(CC)C=CCN6CC[C@]43[C@H]65)C2)C1	none
COc1cc2c(cc1OC)C(=O)N(C)CC2	none
CCN(CC)c1ccc(C(=O)N/N=C(\C)c2ccc(O)cc2)cc1	none (no result: 15-hLO-2 inh)
CCCCCC(=O)/C=C/[C@@H]1[C@@H](C/C=C\CCCC(=O)O)[C@@H](O)C[C@H]1O	none (no result: 15-hLO-2 inh)
CCc1ccc2c(c1)C(C)=CC(C)(C)N2	15-hLO-2 inh inconclusive
Nc1nc(Nc2ccccc2)nc2c1ncn2[C@@H]1O[C@@H](CO)[C@H](O)[C@@H]1O	none
O=C1CC(Nc2ccc(N3CCOCC3)cc2)C(=O)N1c1cccc(C(F)(F)F)c1 (stereo not given)	12-hLO inh inconclusive, 15-hLO-2 inh 20µM
O=C(Nc1ccccc1)c1nnsc1S(=O)c1ccc(Cl)cc1 (stereo not given)	12-hLO inh inconclusive, 15-hLO-2 inh 1.26µM
Cc1c(NC(=O)c2cccc(-c3cc4ccccc4oc3=O)c2)cccc1-c1nc2ncccc2o1	none (no result: 15-hLO-2 inh)
COc1cc(/C=C2\SC(=Nc3ccccc3)N(CCc3c[nH]c4ccccc34)C2=O)ccc1OC(C)C(=O)O (stereo not given)	none (no result: 15-hLO-2 inh)
COC(=O)c1ccc(Sc2ccc(C)cc2)c(N)c1	none
COc1ccc(N2C(=O)CC(Nc3ccc(N4CCOCC4)cc3)C2=O)c(OC)c1 (stereo not given)	15-hLO-2 inh 31.6µM
O=C1/C(=C/c2ccc(N3CCOCC3)o2)SC(=Nc2ccccc2)N1CCc1c[nH]c2ccccc12	12-hLO inh inconclusive, 15-hLO-2 inh 3.98µM
Cc1cc(O)c2c(c1O)C(=O)c1c(O)cc(C)c(O)c1C2=O	none
CCOc1ccc2c(c1)C(C)=CC(C)(C)N2	12-hLO inh inconclusive, 15-hLO-2 inh 12.6µM
C=CCN1c2ccccc2[C@]23C[C@@H](C(=O)OC)N(S(=O)(=O)c4ccc5c(c4)OCCN5C)C2=NC(C(=O)OC)=C(C(=O)OC)[C@H]13	none (no result: 15-hLO-2 inh)
CCC(C)(C)C(=O)O[C@@H]1C[C@@H](C)C=C2C=C[C@H](C)[C@H](CC[C@@H]3C[C@@H](O)CC(=O)O3)[C@H]21	none
CCOC(=O)C1=C(C)Nc2ccc(C)cc2S1	12-hLO inh inconclusive, 15-hLO-2 inh 3.98µM
O[C@@H](c1cc(-c2ccc(Cl)cc2)nc2ccccc12)[C@@H]1CCCCN1	none
CC(C)n1cc(/C=C2/SC(=O)N(CC(=O)N3CCCC3)C2=O)c2ccccc21	none
Nc1nc(N)c2nc(CNc3ccc(C(=O)N[C@H](CCC(=O)O)C(=O)O)cc3)cnc2n1	none
COc1cccc(N2C(=O)CC(Nc3ccc(N4CCOCC4)cc3)C2=O)c1 (stereo not given)	12-hLO inh inconclusive, 15-hLO-2 inh 12.6µM
CC(C)(C)[C@@]1(O)CCN2C[C@@H]3c4ccccc4CCc4cccc(c43)[C@@H]2C1	none
CC(C)OC(=O)CN1C(=O)S/C(=C/c2ccc(N3CCCCC3)o2)C1=O	15-hLO-2 inh 12.6µM
COC(=O)[C@H](CCSC)NC(=O)Nc1cc(C)ccc1C	none
Cc1nc2sccn2c1P(c1c(C)nc2sccn12)c1c(C)nc2sccn12	12-hLO inh inconclusive, 15-hLO-2 inh 25.1µM
COC(=O)[C@H]1CC2(CC=C(C)C)C(=O)[C@@](CC=C(C)C)(C(=O)C(C(=O)c3ccccc3)=C2OC)C1(C)C (tested in a mixture with another compound)	none (no result: 15-hLO-2 inh)
CCCCC/C=C\C/C=C\C/C=C\C=C\C(O)CCCC(=O)O (stereo not given)	none (no result: 15-hLO-2 inh)
Cc1ccc(NC2CC(=O)N(c3ccc(N4CCCCC4)cc3)C2=O)cc1 (stereo not given)	none
CN1CCN([C@@H]2Cc3ccccc3Sc3ccc(Cl)cc32)CC1	none
Cc1ccc(C(=O)/C=C\Nc2ccc(C)c(C)c2)cc1	none (no result: 15-hLO-2 inh)
N#CC1=C(N)SC(N)=C(C#N)C1c1ccc(C(F)(F)F)cc1	15-hLO-2 inh 12.6µM
CCOC(=O)/C=C1\Nc2ccccc2SC1=O	none
O=C(Nc1ccc(Cl)cc1)c1cccs1	none
O=C1NC(=S)S/C1=C/c1ccc(N2CCOCC2)o1	none (no result: 15-hLO-2 inh)
COc1ccc(-c2cc(C(=O)N/N=C/c3ccc(OC)c(OC)c3)[nH]n2)cc1	none (no result: 15-hLO-2 inh)
COc1cc(Sc2ccc(C)cc2)c(OC)cc1N	15-hLO-2 inh 10µM
CSCCOC(=O)C1=C(C)Nc2ccc(C)cc2S1	15-hLO-2 inh 5.01µM
CCCCc1nc2c(c3c1C[C@H](C)OC3)CN(C(=O)NCc1ccco1)CC2	none (no result: 15-hLO-2 inh)
Cc1ccc(N/C=C/C(=O)c2ccc(C)cc2)cc1	12-hLO inh 2µM
CC1=CC(C)(C)Nc2ccc(OC(=O)CN3C(=O)c4cccc5cccc(c45)C3=O)cc21	15-hLO-2 inh 12.6µM
CCOCCOC(=O)C1=C(C)Nc2ccc(C)cc2S1	15-hLO-2 inh 15.8µM
CCOc1ccc(C2C(C#N)=C(N)SC(N)=C2C#N)cc1OCC	15-hLO-2 inh inconclusive
CCc1ccc(S(=O)(=O)Nc2ccc(O)c(C(=O)O)c2)cc1	none (no result: 15-hLO-2 inh)
c1ccc(Nc2nc(-c3cccs3)cs2)nc1	none (no result: 15-hLO-2 inh)
CCOCCOC(=O)c1cccc(NC(=O)OCC)c1	none
O=C(c1ccc(Cc2nc3ccccc3[nH]2)cc1)N1CCOCC1	none (no result: 15-hLO-2 inh)
CC1=CC(C)(C)Nc2ccc(OC(=O)CN3C(=O)c4ccccc4C3=O)cc21	none (no result: 15-hLO-2 inh)
C=CCOC(=O)c1cc(-c2ccc(/C=C3\C(=O)NC(=O)C(C#N)=C3C)o2)ccc1Cl	15-hLO-2 inh 12.6µM
O=C1S/C(=C/c2ccc(N3CCOCC3)o2)C(=O)N1Cc1ccc(F)cc1	12-hLO inh inconclusive, 15-hLO-2 inh 1.26µM
Cc1cccc(Nc2nc(-c3cccs3)cs2)n1	12-hLO inh 17.8µM (no result: 15-hLO-2 inh)
CC1(OC(=O)c2ccco2)C(=O)C2=COC(C3CC3)=CC2=C(Br)C1=O (stereo not given)	none (no result: 15-hLO-2 inh)
CN1CCN(c2ncc3nc(-c4ccc(Cl)cc4)c(=O)n(Cc4cccs4)c3n2)CC1	none (no result: 12-hLO inh)
C=CCNC(=O)N1CCc2nc(COc3ccccc3)c3c(c2C1)CO[C@@H](C)C3	none (no result: 15-hLO-2 inh)
COc1cc2cc3c4c(cc(OC)c(OC)c4c2cc1OC)CCN3C	12-hLO inh inconclusive, 15-hLO-2 inh 12.6µM
CC(C)C(=O)NC(c1ccco1)c1ccc2cccnc2c1O (stereo not given)	12-hLO inh 10µM

Screening results: PubChem, National Center for Advancing Translational Sciences (NCATS)
